The record followed here is PubChem BioAssay (NCATS).

SMILES strings stand for the structures. Values joined by “and” are separate entries in the source; they are usually repeats but may differ in a detail not shown here. Equal entries are not always repeated. Unmarked numbers belong to inactive results. Results filed as inconclusive are left out. Some structures have more than one record in an assay (separate samples or runs), and their calls can disagree. Active and inactive are the calls of the source. Unless noted, the call rests on the fitted dose curve; in most records, active means well fitted curve in the direction sought with a large enough effect; inconclusive means small, poorly fitted or top-dose-only effect, or another doubt; inactive means no such curve, though single readings can be large; an effect the other way counts as inactive or inconclusive.

Test [1] in a line: qHTS assay for small molecule agonists of the antioxidant response element (ARE) signaling pathway (AID 651741; active means well fitted activation curve with a large enough effect in the signal ratio; the % refers to the signal ratio; further: potency means the concentration at half of the fitted maximal effect; on activation: % of control where 0% means no effect). The method in brief: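 Beta-lactamase reporter under ARE control in HepG2 cells, 2,000 per well, was induced by 16 h compound treatment at 37 C. Read-out was fluorescence from LiveBLAzer B/G FRET substrate after 2 h at room temperature.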
For orientation: qHTS replaces the single test concentration by a dilution series.

Test [2] can be described thus: qHTS assay for small molecule activators of the p53 signaling pathway (AID 651743; active means well fitted activation curve with a large enough effect in the signal ratio, not every such curve was filed as active; the % refers to the signal ratio; further: series mostly up to about 92 µM; % of control where 0% means no effect). Particulars: HCT-116 p53RE-bla, beta-lactamase FRET ratio, 16 h; activation: active compounds read high. The method in brief:
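After 16 hours compound treatment at 37 C, HCT-116 cells stably expressing p53RE-driven beta-lactamase were loaded with LiveBLAzer B/G FRET substrate for 2 hours at room temperature. Fluorescence intensity served as the p53 activation read-out.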

Test [3] in a line: qHTS assay for small molecule activators of the nuclear factor-kappa B (NF-kB) signaling pathway (AID 651749; active means well fitted activation curve with a large enough effect in the signal ratio; the % refers to the signal ratio; further: series mostly up to about 77 µM; % of control where 0% means no effect). Particulars: NF-kB-bla ME-180 cells, beta-lactamase FRET ratio, 16 h; active compounds read high. The method in brief: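 Activation measured after 16 hr compound treatment at 37C, 5% CO2, of 2,000 ME-180 cells/well stably expressing an NF-kB response element–driven beta-lactamase reporter, via FRET-disruption fluorescence.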

The nature of test [4]: qHTS assay for small molecule disruptors of the mitochondrial membrane potential - 1 hr assay (AID 651754; calls by dose curve; further: on the % scale 0 is the no-effect control and ±100 the full control effect; nearly all actives have a fitted effect of over 35% in size). A digest of the protocol:
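Mitochondrial potential in living HepG2 cells after 1 hr compound treatment at 37C was read with Mito-MPS dye added for a further 30 min. Red aggregate and green monomer fluorescence were measured; loss of potential leaves dye as cytoplasmic monomers.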

Test [5] can be described thus: qHTS assay for small molecule disruptors of the mitochondrial membrane potential - 5 hr assay (AID 651755; calls by dose curve; further: on the % scale 0 is the no-effect control and ±100 the full control effect; nearly all actives have a fitted effect of over 40% in size). A digest of the protocol:
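Membrane-potential dye readout: red aggregate (540 ex/590 em) versus green monomer (490 ex/535 em) fluorescence after 30 min dye loading, following 5 hr compound exposure at 37C of overnight-plated HepG2 cells.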

Test [6] addresses Tumor necrosis factor (Homo sapiens) (UniProt P01375). Kind of test: qHTS assay to identify small molecules that stimulate Tumor Necrosis Factor-alpha (TNF-alpha) secretion (AID 651757; active means well fitted curve in the direction sought with a large enough effect in the signal ratio; the % refers to the signal ratio; further: 0% is about no effect). A digest of the protocol: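 Secreted TNF-alpha quantified by TR-FRET sandwich of two labeled anti-TNF-alpha antibodies, incubated 3 hr at room temperature. Preceded by 17 hr, 37 C compound treatment of THP-1 cells at 3000 cells/well.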

Test [7] can be described thus: qHTS assay for environmental chemicals that activate the Aryl hydrocarbon Receptor (AhR) signaling pathway (AID 651777). Further: nearly all actives have a fitted effect of over 15% in size. Further: potency means the concentration at half of the fitted maximal effect. On activation: % of control where 0% means no effect. Particulars: 1A2-DRE human hepatoma cells, luciferase, 24 h; activation: active compounds read high. A digest of the protocol: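 1A2-DRE human hepatoma reporter line; 1,200 cells/well; cmpd or DMSO 24 h, 37 C/5% CO2; One-Glo 30 min RT; luciferase lum.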

Test [8] concerns the target Peroxisome proliferator-activated receptor alpha (Homo sapiens) (UniProt Q07869). Kind of test: qHTS assay for small molecule agonists of the peroxisome proliferator-activated receptor alpha (PPARalpha) signaling pathway (AID 651778). Further: % of control where 0% means no effect. Particulars: PathHunter PPARalpha complementation, chemiluminescence, 6 h; active compounds read high. The method in brief:
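Chemiluminescence from complemented enzyme reported PPARalpha activation in cells after 6 hr of compound treatment at 37 C. The detection reagent was incubated for 60 min at room temperature, and compounds were scored as agonists.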

Test [9] concerns the target Nuclear receptor ROR-gamma (Homo sapiens) (UniProt P51449). Kind of test: qHTS assay for small molecule antagonists of the retinoid-related orphan receptor gamma (ROR-gamma) signaling pathway (AID 651802).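 Further: CHO cells with doxycycline-induced ROR-gamma expression; luciferase reporter luminescence driven by ROR response element; series mostly up to about 92 µM; on the % scale 0 is the no-effect control and ±100 the full control effect; nearly all actives have a fitted effect of over 60% in size.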 A digest of the protocol: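 Luminescence (One-Glo, 30 min RT) measured 16 h after compound addition and doxycycline induction at 37C. Reporter: RORE-luciferase under TET-inducible ROR-gamma in CHO cells.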

Test [10] in a line: qHTS assay to identify small molecules that stimulate interleukin-8 (IL-8) secretion (AID 651758; active means well fitted activation curve with a large enough effect in the signal ratio; the % refers to the signal ratio; further: 0% is about no effect). The method in brief:
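Secreted IL-8 measured homogeneously by TR-FRET (two labelled anti-IL-8 antibodies, 1-3 h at room temperature) after a 16 h, 37 C compound treatment of THP-1 cells at 2000 cells/well.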

Test [11] is described as follows: qHTS for Inhibitors of Ubiquitin-specific Protease USP2a Using CHOP2 as the Reporter: K633 Counterscreen (AID 652168). Further: series mostly up to about 57 µM; % of control where 0% means no effect. A digest of the protocol: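 Detection-system control: fluorescence of K48-linked DiUb-4IQF substrate (100 nM as added) tracked over time, Ex 525/Em 598, with pinned compounds and no enzyme, in pH 8 Tris buffer containing beta-mercaptoethanol and 0.05% Chaps.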

Test [12] can be described thus: qHTS for Inhibitors of Ubiquitin-specific Protease USP2a Using CHOP2 as the Reporter: Cytotox Assay (AID 652170).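 Further: HCT116 human colon cancer cells at 600 per well; series mostly up to about 46 µM; plate controls were DMSO-treated cells for no effect and wells without cells for full effect; nearly all actives have a fitted effect of over 70% in size.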 A digest of the protocol:
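Cytotoxicity read as ATP luminescence (CellTiter-Glo) after 72 hr compound treatment at 37 deg C. Cells: HCT116, 600/well in DMEM plus 10% FBS. Normalization between DMSO-treated cells and cell-free wells.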

For test [13], the target named is Ubiquitin carboxyl-terminal hydrolase 2 (Homo sapiens) (UniProt O75604). Kind of test: qHTS for Inhibitors of Ubiquitin-specific Protease USP2a Using CHOP2 as the Reporter: K484 Substrate (AID 652173).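 Further: cleavage of internally quenched K48 di-ubiquitin substrate measured as rising fluorescence over time; nearly all actives have a fitted effect of over 70% in size.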 A digest of the protocol:
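Kinetic fluorescence (Ex 525/Em 598) tracked cleavage of an internally quenched K48 di-ubiquitin substrate, added as a 100 nM solution. The enzyme was added as a 5 nM USP2 solution before compound pinning, with no-enzyme controls. Buffer: Tris pH 8, beta-mercaptoethanol, CHAPS.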

Test [14] addresses Tyrosine-protein kinase Yes (Homo sapiens) (UniProt P07947). The test can be described thus: qHTS for small molecule inhibitors of Yes1 kinase: Primary Screen (AID 686947). Further: potency means the concentration at half of the fitted maximal effect; nearly all actives have a fitted effect of over 60% in size. A digest of the protocol: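 ADP-Glo luminescence reports ADP formed by 4 nM Yes1 phosphorylating poly(E4Y) (0.3 mg/mL) with 0.1 mM ATP for 60 min at room temperature, following 20 min compound preincubation; normalised between DMSO wells with and without enzyme.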

Test [15] can be described thus: qHTS for small molecule inhibitors of Yes1 kinase: Counter Assay (AID 686950).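 Further: no kinase present so only ADP-Glo detection of a fixed ADP amount is tested; luminescence from ADP-Glo reporting ADP in a fixed ATP and ADP mixture; series mostly up to about 77 µM; 0% = DMSO wells with ATP plus ADP and -100% = ATP-only wells without ADP.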 A digest of the protocol:
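ADP-Glo luminescence read after a 60 min room-temperature incubation of compound with an ATP/ADP mix (0.08 mM/0.02 mM) and no kinase, following a 20 min compound preincubation. Signal scaled between ATP+ADP (max) and 0.1 mM ATP-only (min) wells; Tris pH 7.5, Mg2+, DTT.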

Test [16] has as its target Arylsulfatase A (Homo sapiens) (UniProt P15289). The test can be described thus: qHTS screen for enhancers of Arylsulfatase A (ASA1): LOPAC Validation Assay (AID 720538). Particulars: outcome: dose series up to 57.5 µM. The method in brief:
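SV40-transformed skin fibroblasts from an MLD patient (ASA-I179S) were treated with compounds for 48h at 37 degree C, then lysed with 0.5mM pNCS final substrate for 14h at room temperature; NaOH stop, fluorescence read (Ex=525 nm; Em=598 nm).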

Chain of Peroxisome proliferator-activated receptor alpha (Homo sapiens) (Q07869 whole entry, looked up): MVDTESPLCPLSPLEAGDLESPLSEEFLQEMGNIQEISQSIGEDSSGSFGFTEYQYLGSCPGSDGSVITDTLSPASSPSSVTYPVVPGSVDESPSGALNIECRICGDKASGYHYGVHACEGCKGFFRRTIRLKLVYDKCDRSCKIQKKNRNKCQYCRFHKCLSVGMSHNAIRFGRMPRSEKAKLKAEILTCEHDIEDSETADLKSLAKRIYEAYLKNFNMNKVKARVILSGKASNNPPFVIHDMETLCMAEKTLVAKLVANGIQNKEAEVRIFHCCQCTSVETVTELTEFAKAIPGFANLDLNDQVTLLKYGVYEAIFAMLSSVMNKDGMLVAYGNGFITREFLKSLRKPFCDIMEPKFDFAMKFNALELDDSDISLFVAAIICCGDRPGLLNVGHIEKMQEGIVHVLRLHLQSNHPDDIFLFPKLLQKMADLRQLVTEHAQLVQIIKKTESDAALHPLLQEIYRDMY
Chain of Nuclear receptor ROR-gamma (Homo sapiens) (P51449 whole entry, looked up): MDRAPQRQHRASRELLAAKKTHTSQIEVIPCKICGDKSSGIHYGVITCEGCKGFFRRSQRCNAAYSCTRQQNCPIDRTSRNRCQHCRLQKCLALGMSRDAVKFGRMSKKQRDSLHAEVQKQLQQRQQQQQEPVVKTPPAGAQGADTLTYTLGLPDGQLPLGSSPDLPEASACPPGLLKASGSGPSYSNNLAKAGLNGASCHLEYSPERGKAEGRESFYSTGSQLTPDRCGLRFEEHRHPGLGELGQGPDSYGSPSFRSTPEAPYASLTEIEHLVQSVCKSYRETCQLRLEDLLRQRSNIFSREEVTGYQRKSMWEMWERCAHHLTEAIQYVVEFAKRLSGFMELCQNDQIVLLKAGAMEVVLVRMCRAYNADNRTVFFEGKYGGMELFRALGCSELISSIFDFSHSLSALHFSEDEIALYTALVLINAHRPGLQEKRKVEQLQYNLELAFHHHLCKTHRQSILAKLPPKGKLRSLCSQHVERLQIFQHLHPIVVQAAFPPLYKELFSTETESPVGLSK
Chain of Arylsulfatase A (Homo sapiens) (P15289 whole entry, looked up): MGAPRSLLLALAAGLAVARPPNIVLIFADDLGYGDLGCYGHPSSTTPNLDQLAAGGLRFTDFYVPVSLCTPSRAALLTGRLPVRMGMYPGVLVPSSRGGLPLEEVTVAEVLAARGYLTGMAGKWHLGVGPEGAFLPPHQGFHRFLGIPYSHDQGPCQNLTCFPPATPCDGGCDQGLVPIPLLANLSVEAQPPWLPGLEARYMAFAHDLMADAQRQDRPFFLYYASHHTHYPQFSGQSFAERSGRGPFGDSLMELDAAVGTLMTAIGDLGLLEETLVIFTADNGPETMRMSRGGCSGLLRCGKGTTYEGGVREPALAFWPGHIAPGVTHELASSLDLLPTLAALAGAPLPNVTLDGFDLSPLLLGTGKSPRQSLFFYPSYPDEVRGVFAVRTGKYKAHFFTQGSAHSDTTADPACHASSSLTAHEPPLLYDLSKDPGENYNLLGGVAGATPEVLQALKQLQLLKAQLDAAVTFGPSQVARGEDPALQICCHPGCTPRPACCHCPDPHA
Chain of Tumor necrosis factor (Homo sapiens) (P01375 whole entry, looked up): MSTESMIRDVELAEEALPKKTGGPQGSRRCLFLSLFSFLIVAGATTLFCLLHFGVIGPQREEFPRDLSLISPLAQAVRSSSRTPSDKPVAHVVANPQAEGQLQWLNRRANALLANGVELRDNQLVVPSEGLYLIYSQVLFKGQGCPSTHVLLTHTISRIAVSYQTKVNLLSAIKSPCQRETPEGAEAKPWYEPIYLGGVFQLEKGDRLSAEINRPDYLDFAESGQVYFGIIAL
Chain of Ubiquitin carboxyl-terminal hydrolase 2 (Homo sapiens) (O75604 whole entry, looked up): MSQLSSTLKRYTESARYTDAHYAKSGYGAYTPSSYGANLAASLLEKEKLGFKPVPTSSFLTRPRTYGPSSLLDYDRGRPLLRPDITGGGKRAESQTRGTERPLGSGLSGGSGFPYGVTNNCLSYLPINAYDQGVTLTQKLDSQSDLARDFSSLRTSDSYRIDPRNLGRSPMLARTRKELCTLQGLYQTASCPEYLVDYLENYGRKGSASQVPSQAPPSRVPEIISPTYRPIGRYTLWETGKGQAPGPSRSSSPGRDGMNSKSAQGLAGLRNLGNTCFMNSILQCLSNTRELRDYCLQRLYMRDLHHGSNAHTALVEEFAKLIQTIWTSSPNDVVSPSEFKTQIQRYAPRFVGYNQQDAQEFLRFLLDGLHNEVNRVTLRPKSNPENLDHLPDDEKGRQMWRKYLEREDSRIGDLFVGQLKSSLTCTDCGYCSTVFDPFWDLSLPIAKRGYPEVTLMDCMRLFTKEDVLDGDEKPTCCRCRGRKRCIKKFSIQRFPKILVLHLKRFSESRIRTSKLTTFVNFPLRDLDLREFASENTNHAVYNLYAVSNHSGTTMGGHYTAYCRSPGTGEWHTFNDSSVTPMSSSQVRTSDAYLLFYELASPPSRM
Chain of Tyrosine-protein kinase Yes (Homo sapiens) (P07947 whole entry, looked up): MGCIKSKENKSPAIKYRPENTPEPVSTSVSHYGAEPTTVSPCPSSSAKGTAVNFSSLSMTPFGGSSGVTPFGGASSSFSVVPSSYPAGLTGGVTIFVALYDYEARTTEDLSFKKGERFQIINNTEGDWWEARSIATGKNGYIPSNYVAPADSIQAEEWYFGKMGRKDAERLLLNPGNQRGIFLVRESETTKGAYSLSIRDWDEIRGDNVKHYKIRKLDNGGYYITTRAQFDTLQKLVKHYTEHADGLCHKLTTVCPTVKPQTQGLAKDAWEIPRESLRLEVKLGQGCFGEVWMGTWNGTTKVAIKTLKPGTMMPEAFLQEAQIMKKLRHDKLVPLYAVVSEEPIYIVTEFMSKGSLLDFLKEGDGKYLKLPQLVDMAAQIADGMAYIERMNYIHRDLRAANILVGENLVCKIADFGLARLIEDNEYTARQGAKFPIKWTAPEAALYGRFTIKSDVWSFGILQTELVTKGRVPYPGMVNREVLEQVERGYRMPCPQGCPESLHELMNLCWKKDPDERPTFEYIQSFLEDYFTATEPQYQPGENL

For the compound `CC(=O)OC/C=C(C)/C=C/C=C(C)/C=C/C1=C(C)CCCC1(C)C`, the Potency in test [1] was 42.2 µM (active) and 54.5 µM (active). Also, the activation in [2] was -8.23% and -2.69%; in [3], -1.82% and 0.334%; in test [7] it was -0.036% and -0.475%. Further, the Potency entry in test [4], in [5] and in test [9] was “inactive” throughout. The compound was called inactive in [6]. Besides, the max response in test [8] is -6.94% and -1.56%.

Turning to `C1=CC2C3C=CC(C3)C2C1` (configuration not stated), the Potency result in [1] and in test [9] was “inactive” each time. Further, the activation was -1.4% in [2], -1.05% in [3] and 0.971% in [7]. Moreover, in test [6], the compound was called inactive. For the same compound, the max response in [8] was -3.12%.

For `Cc1ncc(CO)c(CO)c1O`, in [1], the Potency result was “inactive”. Also, in [7], the activation is -1.88%. Besides, the max response in [8] is -1.89%.

For `c1ccc2occc2c1`, the activation is -0.261% and -6.48% and -3.89% in [2]; -0.808% and 0.0616% and -0.684% in test [3]; 2.4% in test [7]. The Potency result in test [4], in [5] and in test [9] was “inactive” in each case. The outcome in test [6] was inactive. Also, the Potency in test [7] was 1.26 mM (active) and 25.1 µM (active). In test [8], the max response was 0.199% and 3.33% and -1.19%.

Regarding `CCCCC(CC)COC(=O)c1ccccc1C(=O)O` (configuration not stated), in [2], the activation was -2.67% and -0.261%. For the same compound, the Potency entry in test [4], in test [5] and in [9] was “inactive” throughout. Also, the result in test [6] and in test [10] was inactive.

For `CCCC(=O)c1cc(O)c(O)cc1O`, the activation was -5.77% in [2], 0.282% in test [3] and -2.11% in test [7]. Besides, the Potency entry in [5] and in [9] was “inactive” each time. Further, the max response in test [8] was -3.73%.

`CN1C(=O)c2ccccc2C1=O`: the Potency entry in [1] was “inactive”. For the same compound, the activation was 8.47% in test [2], 0.745% in test [3] and 1.05% in test [7]. Further, the max response in test [8] is -1.08%.

For the compound `CCCCCCCCCCCC[N+](C)(C)Cc1ccccc1`, the activation in [3] was 3.11%; in test [7] it was -1.52%. In [8], the max response is 8.99%.

Turning to `CC(=O)Nc1ccc(S(=O)(=O)Nc2cc(C)on2)cc1`, the result in test [11], in test [12] and in [13] was inactive.

Take `CN1CCC(Nc2ncc3ncnc(Nc4ccc(F)c(Cl)c4)c3n2)CC1`: the Potency in [14] is 3450 nM (active). Moreover, the compound was classed as inactive in test [15].

On to `CCCCCCCCCCCCCCCC[n+]1ccccc1`, for which the activation in test [2] is 2.82%; in test [7], 5.1%. For the same compound, the Potency result in [4] and in test [5] was “inactive” in each case. Further, the compound was called inactive in [6]. In addition, the max response in test [8] is 1.85%.

In the case of `Clc1ccc2c(c1)N=C(N1CCNCC1)c1ccccc1N2`, the outcome in test [16] was inactive.

Consider `Cn1cnc2c(NCc3ccccc3)nc(NCCO)nc21`, for which, in [16], the outcome was inactive.

Turning to `O=C(Nc1ccc(Cl)cc1)Nc1ccc(Cl)c(Cl)c1`, the activation in test [3] was 6.88%. In addition, the max response in test [8] was -0.555%.

With `O=C(c1ccccc1)c1ccccc1`, the activation in test [2] is -6.89% and 0.517%; in [7] it was -0.735% and 18.8%. Also, the Potency result in test [4] and in [5] was “inactive” throughout. Besides, the compound was called inactive in [6]. Moreover, the max response in test [8] was -0.839% and -0.419%.

Turning to `N[C@@H](Cn1ccc(=O)c(O)c1)C(=O)O`, the outcome in [16] was inactive.

For `O=C1NC(=O)/C(=C/c2ccc3c(c2)OC(F)(F)O3)S1`, the outcome in test [16] was inactive.

Turning to `CCN(CC)CCNC(=O)c1ccc(NS(C)(=O)=O)cc1`, the outcome in test [16] was inactive.

As to `CN(C)c1cc2c(Nc3ccc4c(cnn4Cc4ccccc4)c3)ncnc2cn1`, the Potency in test [14] is 207 nM (active). Moreover, the compound was classed as inactive in [15] and in test [16].

As for `CC(C)N(CCC(=O)c1ccc2ccccc2c1)Cc1ccccc1`, the result in test [16] was inactive.

Turning to `Oc1ccccc1`, the activation in [2] is -2.44% and -1.24% and 0.0138%; in [7], -1.73% and 0.212% and 0.333%. The compound was classed as inactive in test [6]. Also, the max response in test [8] is -1.31% and -1.33% and -1.91%. Also, the Potency entry in [9] was “inactive”.

In the case of `O=C(Oc1ccccc1)c1cccc(C(=O)Oc2ccccc2)c1`, in test [8], the max response was 4.8%.

In the case of `O=[N+]([O-])c1ccc(-c2nc(-c3ccc(F)cc3)c(-c3ccncc3)[nH]2)cc1`, the outcome in test [16] was inactive.

As to `COC(=O)C1=CO[C@@H](O)[C@@H]2C(CO)=CC[C@H]12`, the result in test [16] was inactive.

For `CCN(CC)CCOc1ccc(/C(=C(\Cl)c2ccccc2)c2ccccc2)cc1`, the activation in [7] was -0.728%. Also, the max response in [8] was 11.1%.

Turning to `Nc1ncnc2n[nH]c(Nc3ccc(F)cc3)c12`, the outcome in [16] was inactive.

Take `COc1ccccc1N1CCN(CCN2C(=O)CC3(CCCC3)CC2=O)CC1`: in [16], the outcome was inactive.

In the case of `O=C1NC(c2cccc([N+](=O)[O-])c2)=CCN1c1ccccc1O`, the result in test [16] was inactive.

With `NC(N)=NCCCCN=C(N)N`, the outcome in [16] was inactive.

For `C[N+](C)(C)CCO`, the outcome in test [16] was inactive.

For `Cc1nn(-c2ccccc2)c(C)c1/C=N/N1CCN(Cc2ccccc2)CC1`, in test [16], the result was inactive.
